# Compound activity deposited in PubChem by Broad Institute.
# Hedgehog inh = Sonic Hedgehog pathway inhibition. Shh-LIGHT2 Gli-luciferase reporter, 30 h. inhibition, % (concentration not given with the values). hit rate 2.1% among 22,000. AID 2313;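 active = mean inhibition across valid replicates above about 65%, limit read from the data; inconclusive = mean under the limit, yet half or more replicates past it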;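 note: pathway switched on by Shh-conditioned medium diluted 1 in 25 in low serum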
# NOMO-1 viab = STK33 inhibitor candidate reducing NOMO-1 cell viability; inhibition, % (test concentration not listed); NOMO-1 AML viability, CellTiter-Glo luminescence, 72 h; hit rate 7.5% among 37,000; in the data active = inhibition above about 80%; inconclusive = no clear call, values can overlap the other calls
# MITF inhib = inhibitors of MITF; TRPM1 promoter luciferase, luminescence, 24 h; inhibition, % (test concentration not listed); AID 2240; hit rate 0.28% among 37,000; in the data active = inhibition above about 85%; inconclusive = no clear call, values can overlap the other calls; inactive = below about 68%;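 note: human melanocyte line stably carrying TRPM1 promoter luciferase reporter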
# * = called active by the depositor; ? = inconclusive; / = no result given. Sampled rows, rich in hits. Any-hit rate of the full collection: about 7.9%.
SMILES,Hedgehog inh,NOMO-1 viab,MITF inhib
Cn1c(SCC(=O)Nc2ccc(Br)cc2Cl)nnc1-c1ccncc1,/,-7,-10
Cc1csc2sc(COC(=O)Nc3ccccc3)c(C)c12,?,120*,13
C[C@H]1CN([C@@H](C)CO)C(=O)Cc2cc(NC(=O)Nc3ccc(F)cc3)ccc2O[C@@H]1CN(C)S(=O)(=O)c1ccc(F)cc1,-35,25,-11
C[C@H](CO)N1C[C@H](C)[C@@H](CN(C)C(=O)Nc2ccc(C(F)(F)F)cc2)Oc2c(NC(=O)c3ccc(-c4nccs4)cc3)cccc2C1=O,1,23,-6
C=CCN1CCc2c(cc(O)c(O)c2Cl)C(c2ccccc2)C1 (stereo not given),?,117*,3
C[C@H]1CN([C@@H](C)CO)C(=O)c2cccc(NC(=O)CCCCCC(=O)Nc3ccccc3N)c2O[C@H]1CN(C)C,/,28,-2
O=S(=O)(NCCNC/C=C/c1ccc(Br)cc1)c1cccc2cnccc12,81*,58,26
COc1ccc(NC(=O)Nc2cccc3c2O[C@H](CN(C)Cc2ccc(Cl)c(Cl)c2)[C@@H](C)CN([C@@H](C)CO)C3=O)cc1,4,91*,2
COc1ccc(NC(=O)Nc2ccc3c(c2)C(=O)N([C@@H](C)CO)C[C@H](C)[C@H](CN(C)Cc2ccc(C(=O)Nc4ccccc4N)cc2)O3)cc1,/,50,-28
COc1ccc([N+](=O)[O-])cc1NC(=O)CCN1CCN(c2cccc(C(F)(F)F)c2)CC1,/,7,12
CS/C(NC1CCCCC1)=C(/C#N)S(=O)(=O)c1ccc(Cl)cc1,20,38,4
COc1ccc(CN(C)C[C@H]2Oc3ccc(NC(=O)Nc4ccc(OC)cc4)cc3C(=O)N([C@@H](C)CO)C[C@@H]2C)cc1,/,13,-3
O=C(OC[C@H]1O[C@@H](Oc2ccc(O)cc2COC(=O)C2(O)C=CCCC2=O)[C@H](O)[C@@H](O)[C@@H]1O)c1ccccc1 (stereo not given in full),1,/,/
COc1ccc(S(=O)(=O)Nc2ccc3c(c2)C(=O)N([C@H](C)CO)C[C@H](C)[C@H](CN(C)S(=O)(=O)c2ccc(Cl)cc2)OCCCC[C@@H](C)O3)cc1,7,107*,21
O=C(Nc1cc(S(=O)(=O)c2ccccc2)cs1)c1ccc(Cl)cc1,4,92*,45
O=C(Oc1ccc(C2SCCS2)cc1)c1cccc(C(F)(F)F)c1,?,3,6
COc1ccc(C(O)CNC(=O)/C=C/c2ccccc2)cc1 (stereo not given),32,112*,10
C[C@H](CO)N1C[C@H](C)[C@H](CN(C)Cc2ccc(-c3ccccc3)cc2)Oc2ccc(NC(=O)NC3CCCCC3)cc2CC1=O,-14,87*,12
C[C@H](CO)N1C[C@H](C)[C@H](CN(C)Cc2ccccc2)Oc2ccc(NC(=O)CCN3CCOCC3)cc2CC1=O,41,-4,-5
C[C@@H]1CCCCO[C@@H](CN(C)C(=O)C2CCCCC2)[C@@H](C)CN([C@H](C)CO)C(=O)c2cc(NS(=O)(=O)c3ccccc3)ccc2O1,/,101*,54
COC(=O)c1ccc(NC(=O)CSc2nnc(-c3ccccc3)n2-c2ccccc2)cc1,/,29,-2
COc1ccc(C(=O)n2nc3c(c2-c2ccc(OC)cc2)COC(C)(C)C3)cc1,-37,-4,-65
O=C(Nc1ccccc1)C1CCCCC1,/,6,-4
Cc1ccc(N(C(C)C(=O)Nc2cccc(F)c2)S(C)(=O)=O)cc1 (stereo not given),/,-5,-11
COc1ccc(S(=O)(=O)N(C)C[C@@H]2Oc3ccc(NC(=O)Nc4ccc(F)cc4)cc3CC(=O)N([C@H](C)CO)C[C@H]2C)cc1,-6,15,10
SMILES,Hedgehog inh,NOMO-1 viab,MITF inhib
Cc1ccc(S(=O)(=O)N(C)C[C@@H]2Oc3c(NC(=O)C4CCCCC4)cccc3C(=O)N([C@@H](C)CO)C[C@H]2C)cc1,-16,21,0
C[C@H](CO)N1C[C@H](C)[C@@H](CN(C)C(=O)NC2CCCCC2)Oc2ccc(NC(=O)CCCN(C)C)cc2C1=O,-22,6,-10
C[C@H](CO)N1C[C@H](C)[C@@H](CN(C)Cc2ccc(Cl)c(Cl)c2)Oc2c(NC(=O)Nc3ccc(F)cc3)cccc2C1=O,-4,99*,20
CCOC(=O)c1c(NC(=O)c2nc3nc(C)cc(C(F)F)n3n2)sc(C)c1C,/,21,-6
COc1ccc(NC(=O)Nc2cccc3c2O[C@@H](CN(C)Cc2ccc(C(=O)O)cc2)[C@H](C)CN([C@@H](C)CO)C3=O)cc1,-11,23,1
C[C@@H]1CN([C@@H](C)CO)C(=O)Cc2cc(NC(=O)c3ccncc3)ccc2O[C@@H]1CN(C)Cc1ccccc1,1,24,-2
CN(CCOC(=O)Nc1cccc(Cl)c1)c1ccc(C#N)cn1,19,4,5
